Several values for one entry are separate records, joined by “and”; a condition that tells them apart may be missing. Identical values can stand only once. About 2,000 (36%) of roughly 5,500 compounds were called active. Roughly 18% stayed inconclusive and do not appear here. No stated cut-off is given here; in the data, active means normalized growth mostly below about 0.91 (no sharp cut-off); inconclusive means no clear call, values can overlap the other calls; inactive means mostly above about 0.92. The list shows a part of the results.
Assay: chemical genetic growth profiling, strain panel (AID 1159580);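 further: tested at 20 µM; growth read once vehicle control cultures reached saturation at 30 °C; 1 = growth at the plate median or of vehicle wells; lower values mean less growth of the strain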
Settings: growth OD

Measured: normalized growth

C=C(C)[C@@H]1[C@H]2OC(=O)[C@@H]1[C@]1(O)C[C@H]3O[C@]34C(=O)O[C@H]2[C@]14C
inactive: S. cerevisiae deletion strains, locus YAL013W, strain DEP1, active compounds read low 0.985 | S. cerevisiae deletion strains, locus YBR021W, strain FUR4, active compounds read low 1.01 | S. cerevisiae deletion strains, locus YBR229C, strain ROT2, active compounds read low 0.947 | S. cerevisiae deletion strains, locus YCL029C, strain bik1, active compounds read low 0.997 | S. cerevisiae deletion strains, locus YDL035C, strain GPR1, active compounds read low 0.987 | S. cerevisiae deletion strains, locus YDL074C, strain BRE1, active compounds read low 1.02 | S. cerevisiae deletion strains, locus YDL101C, strain DUN1, active compounds read low 0.98 | S. cerevisiae deletion strains, locus YDL134C, strain PPH21, active compounds read low 0.988 | S. cerevisiae deletion strains, locus YDL185W, strain tfp1, active compounds read low 1 | S. cerevisiae deletion strains, locus YDL192W, strain arf1, active compounds read low 0.99 | S. cerevisiae deletion strains, locus YDR101C, strain arx1, active compounds read low 1 | S. cerevisiae deletion strains, locus YDR150W, strain NUM1, active compounds read low 0.971 | S. cerevisiae deletion strains, locus YDR162C, strain NBP2, active compounds read low 0.987 | S. cerevisiae deletion strains, locus YDR318W, strain mcm21, active compounds read low 1.01 | S. cerevisiae deletion strains, locus YDR388W, active compounds read low 1.01 | S. cerevisiae deletion strains, locus YDR502C, strain sam2, active compounds read low 0.994 | S. cerevisiae deletion strains, locus YEL061C, strain CIN8, active compounds read low 0.987 | S. cerevisiae deletion strains, locus YER110C, active compounds read low 0.973 | S. cerevisiae deletion strains, locus YER155C, strain BEM2, active compounds read low 0.999 | S. cerevisiae deletion strains, locus YER167W, strain BCK2, active compounds read low 1 | S. cerevisiae deletion strains, locus YGL078C, strain dbp3, active compounds read low 0.994 | S. cerevisiae deletion strains, locus YGL086W, strain mad1, active compounds read low 0.99 | S. cerevisiae deletion strains, locus YGL248W, strain PDE1, active compounds read low 0.98 | S. cerevisiae deletion strains, locus YGR078C, strain PAC10, active compounds read low 1.01 | S. cerevisiae deletion strains, locus YGR135W, strain pre9, active compounds read low 1 | S. cerevisiae deletion strains, locus YGR229C, strain SMI1, active compounds read low 1.01 | S. cerevisiae deletion strains, locus YGR252W, strain gcn5, active compounds read low 0.95 | S. cerevisiae deletion strains, locus YHR030C, strain SLT2, active compounds read low 0.996 and 1.03 | S. cerevisiae deletion strains, locus YHR079C, strain IRE1 (second series), active compounds read low 1 | S. cerevisiae deletion strains, locus YHR079C, strain IRE1, active compounds read low 0.993 | S. cerevisiae deletion strains, locus YHR094C, strain hxt1, active compounds read low 0.996 | S. cerevisiae deletion strains, locus YHR129C, strain ARP1, active compounds read low 1 | S. cerevisiae deletion strains, locus YHR200W, strain rpn10, active compounds read low 1 | S. cerevisiae deletion strains, locus YIL066C, strain RNR3, active compounds read low 0.97 | S. cerevisiae deletion strains, locus YIL073C, strain SPO22, active compounds read low 0.982 | S. cerevisiae deletion strains, locus YIL125W, strain kgd1, active compounds read low 0.99 | S. cerevisiae deletion strains, locus YIR030C, strain dcg1, active compounds read low 0.99 | S. cerevisiae deletion strains, locus YJL095W, strain BCK1, active compounds read low 1.02 and 0.989 | S. cerevisiae deletion strains, locus YJL134W, strain LCB3, active compounds read low 0.984 | S. cerevisiae deletion strains, locus YJL168C, strain set2, active compounds read low 1 | S. cerevisiae deletion strains, locus YJL187C, strain SWE1 (second series), active compounds read low 0.986 | S. cerevisiae deletion strains, locus YJR043C, strain POL32, active compounds read low 1.02 | S. cerevisiae deletion strains, locus YJR066W, strain TOR1, active compounds read low 0.962 | S. cerevisiae deletion strains, locus YJR075W, strain HOC1, active compounds read low 1 | S. cerevisiae deletion strains, locus YKL009W, strain mrt4, active compounds read low 0.96 | S. cerevisiae deletion strains, locus YKL068W, active compounds read low 0.997 | S. cerevisiae deletion strains, locus YKL085W, strain MDH1 (second series), active compounds read low 0.996 | S. cerevisiae deletion strains, locus YKL085W, strain MDH1, active compounds read low 0.996 | S. cerevisiae deletion strains, locus YKL190W, strain CNB1, active compounds read low 1 | S. cerevisiae deletion strains, locus YKR001C, strain vps1, active compounds read low 1.01 | S. cerevisiae deletion strains, locus YLR039C, strain RIC1, active compounds read low 0.972 | S. cerevisiae deletion strains, locus YLR058C, strain SHM2, active compounds read low 0.964 | S. cerevisiae deletion strains, locus YLR102C, strain apc9, active compounds read low 1 | S. cerevisiae deletion strains, locus YLR113W, strain HOG1, active compounds read low 0.982 | S. cerevisiae deletion strains, locus YLR262C, strain YPT6, active compounds read low 0.93 | S. cerevisiae deletion strains, locus YLR268W, strain sec22, active compounds read low 1.07 | S. cerevisiae deletion strains, locus YLR330W, strain CHS5, active compounds read low 0.983 | S. cerevisiae deletion strains, locus YLR342W, strain FKS1 (second series), active compounds read low 1.01 | S. cerevisiae deletion strains, locus YLR371W, strain rom2, active compounds read low 0.988 | S. cerevisiae deletion strains, locus YLR418C, strain cdc73, active compounds read low 0.998 | S. cerevisiae deletion strains, locus YML016C, strain PPZ1, active compounds read low 0.982 | S. cerevisiae deletion strains, locus YML032C, strain rad52, active compounds read low 1.02 | S. cerevisiae deletion strains, locus YML124C, strain tub3, active compounds read low 0.992 | S. cerevisiae deletion strains, locus YMR078C, strain ctf18, active compounds read low 1 | S. cerevisiae deletion strains, locus YMR223W, strain ubp8, active compounds read low 0.983 | S. cerevisiae deletion strains, locus YMR263W, strain SAP30, active compounds read low 1.01 | S. cerevisiae deletion strains, locus YMR307W, strain GAS1, active compounds read low 0.987 | S. cerevisiae deletion strains, locus YNL067W, strain RPL9B, active compounds read low 1.02 | S. cerevisiae deletion strains, locus YNL128W, strain TEP1, active compounds read low 0.976 | S. cerevisiae deletion strains, locus YNL153C, strain GIM3, active compounds read low 0.998 | S. cerevisiae deletion strains, locus YNL183C, strain NPR1, active compounds read low 0.954 | S. cerevisiae deletion strains, locus YNL233W, strain BNI4, active compounds read low 1 | S. cerevisiae deletion strains, locus YNL250W, strain rad50, active compounds read low 0.975 | S. cerevisiae deletion strains, locus YNL271C, strain bni1, active compounds read low 1.01 | S. cerevisiae deletion strains, locus YNL298W, strain CLA4, active compounds read low 0.999 | S. cerevisiae deletion strains, locus YNL307C, strain MCK1, active compounds read low 0.987 | S. cerevisiae deletion strains, locus YNL322C, strain KRE1, active compounds read low 0.994 | S. cerevisiae deletion strains, locus YNR052C, strain pop2, active compounds read low 1 | S. cerevisiae deletion strains, locus YOL006C, strain TOP1, active compounds read low 1.03 | S. cerevisiae deletion strains, locus YOL012C, strain htz1 0.801 | S. cerevisiae deletion strains, locus YOL147C, strain pex11, active compounds read low 0.991 | S. cerevisiae deletion strains, locus YOR061W, strain CKA2, active compounds read low 0.976 | S. cerevisiae deletion strains, locus YOR069W, strain VPS5, active compounds read low 0.98 | S. cerevisiae deletion strains, locus YOR136W, strain idh2, active compounds read low 0.986 | S. cerevisiae deletion strains, locus YOR144C, strain elg1, active compounds read low 0.997 | S. cerevisiae deletion strains, locus YOR184W, strain ser1, active compounds read low 0.985 | S. cerevisiae deletion strains, locus YOR231W, strain MKK1, active compounds read low 1.02 | S. cerevisiae deletion strains, locus YOR316C, strain cot1, active compounds read low 0.995 | S. cerevisiae deletion strains, locus YPL055C, strain LGE1, active compounds read low 0.978 | S. cerevisiae deletion strains, locus YPL241C, strain CIN2, active compounds read low 0.994 | S. cerevisiae deletion strains, locus YPL256C, strain CLN2, active compounds read low 1.05 | S. cerevisiae deletion strains, locus YPR119W, strain clb2, active compounds read low 0.991 | S. cerevisiae deletion strains, locus YPR141C, strain kar3, active compounds read low 0.981 | S. cerevisiae deletion strains, locus YPR163C, strain tif3, active compounds read low 1 | S. cerevisiae deletion strains, locus YPR167C, strain met16, active compounds read low 1 | S. cerevisiae deletion strains, strain wtn01, active compounds read low 1.02 | S. cerevisiae strains, strain wild type, active compounds read low 0.981

Source: PubChem BioAssay AID1159580 (chemical genetic matrix, 2015)
